Compound activity deposited in PubChem by several laboratories.
GluA2 TARP mod: GluA2-stargazin AMPA receptor complex modulation; calls only at 30 µM; HEK293 GluA2+stargazin, membrane potential dye (FDSS), glutamate EC50; hits were called plate by plate, in both directions; 40,000 compounds, 3.5% hits; O88602+P19491;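 active means any of four per-well response measures lying three or more SD from its plate-wide compound average, in either direction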
GIRK2 activator: Activates human GIRK2-containing potassium channels; P48051; 34,000 tested, under 10 active; activation (% efficacy), % for hits at 37.5 µM; AID 1259324; HEK293 GIRK2/NPY4 cells, thallium flux fluorescence;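 active means primary screen hit, no activity in plain HEK293 cells, and in GIRK2-only cells above 5% efficacy rising with concentration; inactive means the rest, including fluorescent compounds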;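 further: efficacy is normalized control-subtracted fluorescence 15 s after thallium addition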
Target sequence (P48051 whole entry, looked up): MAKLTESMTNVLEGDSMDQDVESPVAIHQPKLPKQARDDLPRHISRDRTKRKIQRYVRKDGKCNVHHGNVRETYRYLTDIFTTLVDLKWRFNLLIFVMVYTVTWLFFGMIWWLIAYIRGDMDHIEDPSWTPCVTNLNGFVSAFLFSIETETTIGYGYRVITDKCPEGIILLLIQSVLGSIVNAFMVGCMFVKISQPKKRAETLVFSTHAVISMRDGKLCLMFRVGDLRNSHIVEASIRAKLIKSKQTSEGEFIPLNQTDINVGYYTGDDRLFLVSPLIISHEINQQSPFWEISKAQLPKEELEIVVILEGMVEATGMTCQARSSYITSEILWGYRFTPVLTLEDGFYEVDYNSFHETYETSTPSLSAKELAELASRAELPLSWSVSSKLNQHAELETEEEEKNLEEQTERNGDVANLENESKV
Each line names hits and unclear results; the compound was inactive in the other large screens. This excerpt belongs to a sample that is enriched for hits.

COc1ccc(C(CNC(=O)c2ccc(OC)c(OC)c2)N2CCOCC2)cc1 (configuration not stated)	none (no result: GIRK2 activator)
Cc1nc2ccccc2n1CC1CCN(S(=O)(=O)C2CC2)CC1	none
COc1ccc2nc(-c3ccc(C)c(NS(=O)(=O)c4ccc(C)c(C)c4)c3)cn2n1	none (no result: GluA2 TARP mod)
O=C(Nc1ccc2c(c1)CN(C(=O)c1ccccc1)CC2)C1CC(=O)N(c2ccc(F)cc2)C1 (configuration not stated)	none
COc1ccc(NC(=O)C(=O)NCC(c2cccc3ccccc23)N2CCOCC2)c(OC)c1 (configuration not stated)	none (no result: GIRK2 activator)
CCCCCCCCn1c(C)c(C)n2c3c(=O)n(C)c(=O)n(C)c3nc12	none
COc1ccc(Br)c(C(=O)Nc2ccc3c(c2)C(=O)N2CCCCC2CCO3)c1 (configuration not stated)	none
COc1cc(OC)cc(C(=O)Nc2ccc(N3CCCC3=O)cc2)c1	none
CCSc1ccccc1C(=O)NCC1(c2ccc(OC)cc2)CCCC1	GluA2 TARP mod active
COCCn1c(=O)c2c(nc3n(-c4cccc(C)c4)c(C)c(C)n23)n(C)c1=O	none (no result: GIRK2 activator)
CCOC(=O)c1ccc(NC(=O)Cn2cccc(-c3nc(-c4ccc(C)cc4)no3)c2=O)cc1	none
Cc1ccc(C(CNS(=O)(=O)c2cc(C)c(C)cc2C)N2CCOCC2)cc1 (configuration not stated)	none (no result: GIRK2 activator)
CCc1ccc(NCc2cc3ccc(OC)cc3n(CC(=O)Nc3ccccc3F)c2=O)cc1	none (no result: GIRK2 activator)
COc1ccccc1OCC(=O)Nc1ccc2c(c1)N(C(=O)C(C)(C)C)CC2	GluA2 TARP mod active
CC12CC(NC(=O)N1c1cccc(C(=O)NCc3cccs3)c1)c1ccccc1O2 (configuration not stated)	none
O=C(Cc1csc(SCC(=O)c2ccc3c(c2)OCO3)n1)NCCC1=CCCCC1	none (no result: GluA2 TARP mod)
O=C(CN1CCC(c2nnc(C3CC3)o2)CC1)NCCc1ccccc1	GluA2 TARP mod active
CCOC(=O)N1CCC(NC(=O)C(=O)Nc2nccs2)CC1	none
O=C(CCCn1nc(-c2ccco2)ccc1=O)NCc1ccccc1	none
COc1ccc(C)cc1S(=O)(=O)Nc1ccc2c(c1)N(C(=O)C(C)(C)C)CC2	none
CSc1ccccc1NC(=O)C(=O)NCC1CCN(Cc2cc(C)oc2C)CC1	GluA2 TARP mod active
COc1cccc(-c2ccc(=O)n(CCCC(=O)Nc3ccccc3)n2)c1	none
Cc1cc(S(=O)(=O)N2CCC(C(N)=O)CC2)c(C)cc1Cl	none (no result: GluA2 TARP mod)
Cc1nc(NC(=O)c2cc(Cl)ccn2)sc1C(=O)N(C)C	none
CCOC(=O)N1CCc2c(sc(NC(=O)c3ccccc3F)c2-c2nc3ccccc3s2)C1	none (no result: GIRK2 activator)
Cc1nc(N2CCN(c3ccccc3F)CC2)c2c3c(sc2n1)CCCC3	none (no result: GIRK2 activator)
CC1(C)C(=O)NCCN1C(=O)c1ccco1	GluA2 TARP mod active
O=S(=O)(c1ccccc1)c1nc(-c2ccccc2Cl)oc1N1CCCC1	GluA2 TARP mod active
CCc1nc(-n2nc(C)cc2N)c2c3c(sc2n1)CCC3	GluA2 TARP mod active
Cc1c(C(=O)Nc2cccc(N3CCCC3=O)c2)cccc1[N+](=O)[O-]	GluA2 TARP mod active
O=C(NCC(F)(F)F)C1CCN(C(=O)CSCc2ccccc2)CC1	none (no result: GluA2 TARP mod)
Cc1cc(=O)oc2cc(OCC(=O)c3ccc(Cl)c(Cl)c3)ccc12	none (no result: GIRK2 activator)
CC(=O)c1cccc(NC(=O)CSc2nc(=O)n(N3CCN(C)CC3)c3c2CCC3)c1	none
Cc1nc(C)c(C(=O)N2Cc3nn(-c4ccccc4C)c(-n4cccc4)c3C2)s1	none
CN(c1ccc(F)cc1)S(=O)(=O)c1ccsc1-c1nc(-c2ccc(F)cc2)no1	none
CCCN(CCC)C(=O)Cn1c(C2CC(=O)N(Cc3ccc(F)cc3)C2)nc2ccccc21 (configuration not stated)	none
O=C(NCCc1ccccc1)C(=O)NCC(O)C1CCCCC1 (configuration not stated)	none (no result: GluA2 TARP mod)
COc1ccc2sc(N(CCN3CCOCC3)C(=O)CSc3ccc(C)cc3)nc2c1	none
COc1ccc(CNC(=O)Cn2c(=O)n(CCCCC(=O)NCC(C)C)c(=O)c3ccccc32)cc1	none (no result: GIRK2 activator)
O=C(Cc1cc(-c2ccc3c(c2)OCCO3)on1)NCc1cccs1	GluA2 TARP mod active
O=C(CSCc1ccccc1)N1CCN(c2ncnc3c2nnn3-c2ccccc2)CC1	none (no result: GIRK2 activator)
Cc1ccc(N2CC(C(=O)N3CCC4(CC3)OCCN4S(=O)(=O)c3ccccc3)CC2=O)cc1C (configuration not stated)	none (no result: GluA2 TARP mod)
NC(=O)c1cccc(NC(=O)c2ccoc2)c1	none
COC(=O)c1ccc2c(=O)n(Cc3ccc(C(=O)NCCCN4CCOCC4)cc3)c(=S)[nH]c2c1	GluA2 TARP mod active
COc1ccc(-c2ccc(C)c(NC(=O)c3cccc(OC)c3OC)c2)nn1	none
O=C(CS(=O)(=O)Cc1ccccc1)Nc1nc(-c2cc([N+](=O)[O-])cs2)cs1	none
CC(C(=O)N1CCCC1)c1ccc([N+](=O)[O-])cc1 (configuration not stated)	none (no result: GIRK2 activator)
CCCn1c(=O)c2c(nc3n(-c4cc(OC)ccc4OC)c(-c4ccccc4)cn23)n(C)c1=O	GluA2 TARP mod active (no result: GIRK2 activator)
COc1ccc(NC(=O)C(=O)c2cn(CC(=O)N3CCOCC3)c3ccccc23)cc1	none (no result: GIRK2 activator)
O=C(CSCc1ccccc1)N1CCN(Cc2nnnn2-c2ccc(F)c(F)c2)CC1	GluA2 TARP mod active
O=C(CC(c1ccccc1)c1ccccc1)N1CCN(c2ncnc3c2nnn3-c2ccccc2)CC1	GluA2 TARP mod active (no result: GIRK2 activator)
CCCC(=O)Nc1ccc(S(=O)(=O)N2CCN(c3ccc4nnc(C)n4n3)CC2)cc1	GluA2 TARP mod active
CC(C)(C)C(=O)N1CCc2ccc(NS(=O)(=O)c3cccc(Cl)c3)cc21	none
